These results are taken from PubChem BioAssay AID2315 (National Center for Advancing Translational Sciences (NCATS), 2010).

Among all 290,000 compounds or so, about 27,000 (9.3%) were called active. No stated cut-off is given here; in the data, active means inhibition mostly above about 28% (no sharp cut-off); inactive means mostly below about 43%. This excerpt belongs to a sample that is enriched for actives.

Broadly, the inhibition is the relative decrease from the control value, in per cent.

A short description of this test: A qHTS for Small Molecule Inhibitors of Shiga Toxin. Further: 0% is about no effect. The conditions noted are these: Vero cells, Shiga toxin protein synthesis inhibition reporter; at 38.7 µM, hits give high values. Background: Quantitative high-throughput screening tests each substance at several concentrations.
As for `COc1ccccc1CCCNC(=O)C1CCC(=O)N(CCN2CCOCC2)C1` (stereo unspecified), the inhibition was -25.5% (inactive).
The result for `CC(=O)Nc1ccc(Nc2ncnc3c2nnn3Cc2ccccc2Cl)cc1` reads -4.64% (inactive).
Consider `COc1cccc(C2CC(c3cccs3)=NN2C(=O)CSC2=NCCS2)c1OC` (stereo unspecified), for which the inhibition was -5.1% (inactive).
In the case of `Cc1cccc(NC(=S)NCCc2ccc(Cl)cc2)c1C`, the inhibition is 41.2% (inactive).
The result for `CCc1cc(C(=O)c2ccc(OC)cc2)c(NC(=O)CN2CCN(C)CC2)s1` reads -6.04% (inactive); that for `O=C(C1CCC(=O)N(C2CC2)C1)N1CCN(c2ccc(Cl)cc2)CC1` (stereo unspecified), -16% (inactive).
The result for `O=C(CN(c1cc(C(F)(F)F)ccc1Cl)S(=O)(=O)c1ccccc1)NCc1cccnc1` reads -32% (inactive); that for `COc1ccc2nc(NC(=O)c3ccc(Br)s3)sc2c1`, 51.2% (active).
The result for `Cc1cc2cc(CNC(=O)c3ccc(S(=O)(=O)N4CCOCC4)cc3)ccc2[nH]1` reads -6.18% (inactive); that for `CCN(CC(=O)N1CCCC1)S(=O)(=O)c1ccc(F)cc1`, -4.28% (inactive).
As to `CCCCn1c(N)c(N(CC)C(=O)c2ccccc2C(F)(F)F)c(=O)[nH]c1=O`, the inhibition is 3.43% (inactive).
On to `CCCCSc1nnc(-c2ccc(NC(=O)CC)cc2)n1C`, for which the inhibition is -10.7% (inactive).
Consider `COc1cc(/C=N/NC(=O)Nc2ccccc2)ccc1OCCOc1ccccc1C`, for which the inhibition is -4.02% (inactive).
The result for `CC1CCN(CCCn2c(SCC(=O)NC3CCCC3)nc3ccccc3c2=O)CC1` reads 17.3% (inactive); that for `O=C(CCN1C(=O)[C@@H]2Cc3ccccc3CN2C1=O)NCc1ccccc1`, -1.35% (inactive).
Take `O=C(c1ccc2nc(N3CCOCC3)sc2c1)N1CCN(c2ccc(Cl)cc2)CC1`: the inhibition is -6.87% (inactive).
In the case of `COc1ccc(N(C)S(=O)(=O)c2ccc3c(c2)CC(C)N3C(=O)C2CC2)c(OC)c1` (stereo unspecified), the inhibition was 14.9% (inactive).
The result for `S=C(NCCc1ccccc1)NCc1ccccc1Cl` reads 18.4% (inactive); that for `C=CCNc1cnn(-c2ccc(C)cc2)c(=O)c1Cl`, 127% (active); that for `COC(=O)C(CC(C)C)NS(=O)(=O)c1cc(Br)ccc1Br` (stereo unspecified), 40.7% (inactive).
The result for `CCNC(=O)CCc1nc(-c2ccc(C(C)(C)C)cc2)no1` reads 42.8% (active).
The result for `CC(CC(=O)O)C(=O)c1ccc(Cl)c([N+](=O)[O-])c1` (stereo unspecified) reads -9.51% (inactive).
In the case of `CN(C)S(=O)(=O)c1ccc(N/C=C(\[N+](=O)[O-])S(=O)(=O)c2ccccc2)cc1`, the inhibition is -2.26% (inactive).
The result for `Cc1ccc(OC(=O)c2cc3ccccc3o2)cc1` reads 27.5% (inactive); that for `CCCc1cc(=O)[nH]c(SCC(=O)N2C(C)CCCC2C)n1` (stereo unspecified), 1.9% (inactive); that for `Cc1cnc(C(=O)N2CCCC(N3CCN(c4ccccc4F)CC3)C2)cn1` (stereo unspecified), -6.28% (inactive).
The result for `CCCNC(=O)c1cnc(-c2ccccc2)nc1-c1ccccc1` reads -8.32% (inactive); that for `Cc1cc(OCc2cc(C(=O)NCc3cc(C(C)C)no3)no2)cc(C)c1Cl`, 79.8% (active).
The result for `Cc1ccc(S(=O)(=O)NCc2ccc(C(=O)NC3CCC(C)CC3)cc2)cc1` (stereo unspecified) reads -2.09% (inactive); that for `Cc1ccc(-n2ncc3c2CCCC3NC(=O)c2cnccn2)cc1C` (stereo unspecified), 5.12% (inactive).
In the case of `CCOc1cc(CN2CCCC(CO)(Cc3ccc(F)cc3F)C2)ccc1OC` (stereo unspecified), the inhibition was 1.36% (inactive).
The result for `Cc1cccc(-c2nc(CS(=O)CC(=O)NC(C)CCc3ccccc3)c(C)o2)c1` (stereo unspecified) reads -4.68% (inactive); that for `O=C(O)CCC(=O)Nc1ccc(OCC2CCCO2)cc1` (stereo unspecified), 4.1% (inactive); that for `COc1cccc2c(C)c(C(=O)O)[nH]c12`, -35.1% (active).
The result for `COc1cc(C(=O)N2CCN(C)CC2)cc(OC)c1OC` reads -8.49% (inactive).
For `C#CCOc1ccc(/C=C2/C(=O)ON=C2C)cc1OCC`, the inhibition is 13.8% (inactive).
The result for `COC(=O)Cc1cnc(NC(=O)CSc2nc(C(C)C)cc(=O)[nH]2)s1` reads -7.11% (inactive); that for `CCOC(=O)c1ccc(NC(=O)Cc2cccs2)cc1`, 49.2% (active); that for `COc1ccc(NC(=O)Cn2ncn3c(cc4ccccc43)c2=O)c(OC)c1OC`, -6.32% (inactive).
Regarding `O=C(Nc1nonc1-c1ccc(Cl)cc1)c1ccco1`, the inhibition was 6.78% (inactive).
The result for `COc1ccc(-c2nc3c(c(SCC(=O)Nc4ccc(C(=O)O)cc4)n2)Cc2ccccc2O3)cc1` reads 18.2% (inactive); that for `COC(=O)C1CCN(C(=O)c2cc(=O)[nH]c3ccccc23)CC1`, -11.7% (inactive); that for `Cc1noc(C)c1C(=O)N1CCOCC1`, -7.37% (inactive).
The result for `C=CCn1c(-c2sc(-c3ccccc3)nc2C)n[nH]c1=S` reads 24.9% (inactive).
The result for `Cc1ccc(O)c(NC(=O)COc2cc(C)ccc2C)c1` reads -27.8% (inactive); that for `O=C(Nc1nnc(C2=COCCO2)o1)c1ccc([N+](=O)[O-])s1`, -3.51% (inactive).
`COc1cc(/C=N/NC(=O)c2ccccc2)ccc1OS(=O)(=O)c1ccccc1`: the inhibition is 31% (active).
The result for `O=c1c2ccccc2ncn1/N=C/c1ccccc1` reads 89.3% (active); that for `COc1ccccc1N1CCN(C(=O)c2cc3c(-c4ccc(Cl)cc4)nn(C)c3s2)CC1`, 19.3% (inactive); that for `O=C(CN1CCc2cc3c(cc2C1)OCCCO3)Nc1ccccc1`, 18.6% (inactive).
The result for `CNC(=S)N1N=C(c2ccccc2)CC1c1ccc(Br)cc1` (stereo unspecified) reads 34.3% (active); that for `CC1CC(C)CN(S(=O)(=O)c2cccc3nonc23)C1` (stereo unspecified), -8.46% (inactive); that for `Oc1c(Br)cccc1/C=N/Nc1c(F)c(F)c(F)c(F)c1F`, 16% (inactive).
The result for `COc1ccc(C(=O)Nc2ccccc2C(=O)N/N=C/c2ccc(O)c(OC)c2)cc1` reads -21.6% (inactive).
Consider `COc1ccc(CN2CCCC(N3CCc4ccccc4C3)C2)c(O)c1` (stereo unspecified), for which the inhibition is -7.05% (inactive).
The result for `c1cnc(Nc2nc(-c3ccc4ccccc4c3)cs2)nc1` reads 154% (active); that for `O=C(NC1CC1)c1cccc(Br)c1`, 23.6% (inactive); that for `Cc1[nH]n(-c2cccc(Cl)c2)c(=O)c1-c1ccc(Cl)cc1`, 34.8% (inactive).
The result for `CN(C)CCCN(C(=O)c1ccc(S(=O)(=O)N2CCCc3ccccc32)cc1)c1nc2ccc(F)cc2s1` reads -2.08% (inactive).
The result for `O=C(N/N=C/c1ccoc1)c1ccc(Cl)cc1Cl` reads 68.7% (active).
Turning to `CC(=O)Nc1ccc(C(=O)Nc2nc(-c3cc(C)n(Cc4ccccc4)c3C)cs2)cc1`, the inhibition was -6.21% (inactive).
The result for `CCc1ccc(NC(=O)N2CCc3ccccc3C2)cc1` reads 120% (active).
The result for `COc1ccc(C)cc1Nc1nc(-c2c(C)[nH]c3ccccc23)cs1` reads -3.8% (inactive).
The result for `O=C(CSc1nnc(-c2ccco2)n1CC1CCCO1)c1ccccc1` (stereo unspecified) reads 21.9% (inactive); that for `S=C(NCc1ccc2c(c1)OCO2)NCc1ccco1`, 53.2% (inactive).
Turning to `Cc1ccc(C)c(NC(=O)c2ccc(OC(=O)c3ccco3)cc2)c1`, the inhibition was 32.9% (inactive).
With `Cc1nnc(NC(=O)/C=C/c2ccco2)s1`, the inhibition was 45.9% (active).
The result for `Cn1c(=O)c(=O)n(C)c2cc(S(=O)(=O)CCC(=O)N3CCCCC3)ccc21` reads -4.02% (inactive); that for `COc1ccc(O)c(/C=N/N=C/c2cccc([N+](=O)[O-])c2)c1`, 1.13% (inactive).
The result for `N=c1oc2ccccc2cc1C(=O)N/N=C/c1ccccc1` reads 76.3% (active); that for `Cc1ccc(SCC(=O)NNC(=O)c2ccc(S(C)(=O)=O)cc2)cc1`, -6.84% (inactive); that for `O=C(CN(Cc1ccc(Br)cc1)S(=O)(=O)c1ccccc1)NCc1ccncc1`, -14.3% (inactive).
The result for `CC(=O)NC(=S)Nc1ccc(NC(=S)NC(=O)c2ccc([N+](=O)[O-])cc2)cc1` reads -11.1% (inactive); that for `CC(NC(=O)c1ccco1)c1ccc2c(c1)OCO2` (stereo unspecified), -15.1% (inactive); that for `COc1ccccc1C(=O)OCC(=O)NCCNC(=O)COC(=O)c1ccccc1OC`, -3.42% (inactive).
Take `O=C(CCc1ccccc1)Nc1ncc([N+](=O)[O-])s1`: the inhibition is 85.8% (active).
As to `COc1ccc(C2=NS(=O)(=O)N(C)C(C(=O)NC(C)c3ccccc3)=C2)cc1` (stereo unspecified), the inhibition is 10.4% (inactive).
The result for `COc1ccccc1C(=O)NCc1nnc(SC(C)C(=O)Nc2nccs2)n1C` (stereo unspecified) reads 10.7% (inactive).
The result for `COc1cccc(CN(C)CC2CCCN(CCc3ccc(Cl)cc3)C2)c1OC` (stereo unspecified) reads -3.67% (inactive); that for `O=C(Nc1nnc(SCc2ccc(Cl)cc2Cl)s1)C1COc2ccccc2O1` (stereo unspecified), -4.34% (inactive).
The result for `COc1ccc(C(=O)Nc2cccnc2)cc1C(=O)Nc1cccnc1` reads 9.57% (inactive); that for `Cc1ccc(C(=O)c2coc3ccc(O)c(CN(C)C)c23)cc1`, -0.742% (inactive); that for `S=C(NCc1ccc(Cl)cc1)NC1CCCCC1`, -6.42% (inactive).
Regarding `COc1ccccc1CSc1nc2ccccc2[nH]1`, the inhibition was 71.9% (active).
The result for `NC(=O)Cc1ccc2sc(-c3ccccc3)nc2c1` reads 79.9% (active); that for `COc1ccc(S(=O)(=O)N(C)CC(=O)NCCCN2CCOCC2)cc1Cl`, -12.5% (inactive); that for `CCCC[C@H]1COCCS(=O)(=O)N1Cc1cccc(Cl)c1`, -0.556% (inactive).
The result for `Cc1ccsc1-c1cc(C(=O)O)c2c(ccc3ccccc32)n1` reads 17.5% (inactive); that for `CCOc1cccc(NC(=O)C2CCCN(S(=O)(=O)c3ccc(OC)cc3)C2)c1` (stereo unspecified), -14.4% (inactive).
With `C/C(=N\NC(=O)c1ccoc1C)c1ccccc1O`, the inhibition is 104% (active).
The result for `COc1ccc(-c2nc(SCC(=O)N3CCCC3)n[nH]2)cc1` reads 38.5% (inactive).
With `Cc1ccnc(NC(=O)CCCOc2ccccc2)c1`, the inhibition is 31.5% (inactive).
The result for `CCOCCCNC(=O)c1cc2c(=O)n3ccccc3nc2s1` reads 74.5% (active); that for `Cc1ccc(CNC(=O)[C@@H](NC(=O)Cc2ccccc2)C(C)C)cc1`, -12.1% (inactive).
The result for `CSc1ncccc1C(=O)NCc1ccccc1Cl` reads -6.54% (inactive); that for `COc1ccc2[nH]c(C(=O)N3CCN(C)CC3)c(C)c2c1`, -9.68% (inactive).
